Measured values taken from PubChem BioAssay AID1159580 (chemical genetic matrix, 2015).
About 2,000 (36%) of roughly 5,500 compounds were called active. Inconclusive results (about 18%) are left out. Rule as the data show it: active = normalized growth mostly below about 0.91 (no sharp cut-off); inconclusive = no clear call, values can overlap the other calls; inactive = mostly above about 0.92. The list shows a part of the results.

Experiment: chemical genetic growth profiling, strain panel (AID 1159580);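 also: tested at 20 µM; growth read once vehicle control cultures reached saturation at 30 °C; 1 = growth at the plate median or of vehicle wells; lower values mean less growth of the strain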
Conditions: growth OD
[1] = S. cerevisiae deletion strains, locus YAL013W, strain DEP1, active compounds read low
[2] = S. cerevisiae deletion strains, locus YBR229C, strain ROT2, active compounds read low
[3] = S. cerevisiae deletion strains, locus YDL101C, strain DUN1, active compounds read low
[4] = S. cerevisiae deletion strains, locus YDR150W, strain NUM1, active compounds read low
[5] = S. cerevisiae deletion strains, locus YEL061C, strain CIN8, active compounds read low
[6] = S. cerevisiae deletion strains, locus YGR078C, strain PAC10, active compounds read low
[7] = S. cerevisiae deletion strains, locus YHR030C, strain SLT2, active compounds read low
[8] = S. cerevisiae deletion strains, locus YHR087W, strain rtc3, active compounds read low
[9] = S. cerevisiae deletion strains, locus YJR043C, strain POL32, active compounds read low
[10] = S. cerevisiae deletion strains, locus YJR075W, strain HOC1, active compounds read low
[11] = S. cerevisiae deletion strains, locus YKL190W, strain CNB1, active compounds read low
[12] = S. cerevisiae deletion strains, locus YLR039C, strain RIC1, active compounds read low
[13] = S. cerevisiae deletion strains, locus YLR058C, strain SHM2 (second series), active compounds read low
[14] = S. cerevisiae deletion strains, locus YLR085C, strain ARP6, active compounds read low
[15] = S. cerevisiae deletion strains, locus YLR262C, strain YPT6, active compounds read low
[16] = S. cerevisiae deletion strains, locus YML094W, strain GIM5, active compounds read low
[17] = S. cerevisiae deletion strains, locus YMR219W, strain ESC1, active compounds read low
[18] = S. cerevisiae deletion strains, locus YMR263W, strain SAP30, active compounds read low
[19] = S. cerevisiae deletion strains, locus YMR307W, strain GAS1, active compounds read low
[20] = S. cerevisiae deletion strains, locus YNL153C, strain GIM3, active compounds read low
[21] = S. cerevisiae deletion strains, locus YNL298W, strain CLA4 (second series), active compounds read low
[22] = S. cerevisiae deletion strains, locus YNL322C, strain KRE1, active compounds read low
[23] = S. cerevisiae deletion strains, locus YNR030W, strain Alg12, active compounds read low
[24] = S. cerevisiae deletion strains, locus YPL055C, strain LGE1, active compounds read low
[25] = S. cerevisiae deletion strains, locus YPL241C, strain CIN2, active compounds read low
[26] = S. cerevisiae deletion strains, locus YPR135W, strain CTF4, active compounds read low

Measured: normalized growth

O=C(Oc1ccc(C(F)(F)F)cc1[N+](=O)[O-])c1c(F)cccc1F
active: [1] 0.185 | [2] 0.178 | [3] 0.316 | [4] 0.25 | [5] 0.235 | [6] 0.172 | S. cerevisiae deletion strains, locus YGR229C, strain SMI1, active compounds read low 0.927 | [7] 0.16 | [8] 0.133 | S. cerevisiae deletion strains, locus YJL187C, strain SWE1, active compounds read low 0.141 | [9] 0.424 | [10] 0.101 | [11] 0.218 | [12] 0.286 | [13] 0.15 | [14] 0.122 | [15] 0.316 | [16] 0.4 | [17] 0.14 | [18] 0.169 | [19] 0.213 | [20] 0.227 | [21] 0.23 | [22] 0.577 | [23] 0.559 | [24] 0.171 | [25] 0.685 | [26] 0.269 | S. cerevisiae strains, strain wild type, active compounds read low 0.515

Cc1ccccc1C(=O)Oc1ccc(C(F)(F)F)cc1[N+](=O)[O-]
inactive: S. cerevisiae deletion strains, locus YAR019C, strain CDC15, active compounds read low 0.961 | S. cerevisiae deletion strains, locus YBL105C, strain PKC1, active compounds read low 0.969 | S. cerevisiae deletion strains, locus YBR135W, strain CKS1, active compounds read low 0.964 | S. cerevisiae deletion strains, locus YBR136W, strain MEC1, active compounds read low 0.962 | S. cerevisiae deletion strains, locus YBR160W, strain CDC28, active compounds read low 0.966 | S. cerevisiae deletion strains, locus YDL017W, strain CDC7, active compounds read low 0.975 | S. cerevisiae deletion strains, locus YDL028C, strain MPS1, active compounds read low 0.947 | [3] 0.979 | S. cerevisiae deletion strains, locus YDL108W, strain KIN28, active compounds read low 0.964 | S. cerevisiae deletion strains, locus YDL132W, strain cdc53, active compounds read low 0.964 | S. cerevisiae deletion strains, locus YDL214C, strain PRR2, active compounds read low 0.864 | S. cerevisiae deletion strains, locus YDR052C, strain DBF4, active compounds read low 0.969 | S. cerevisiae deletion strains, locus YDR054C, strain cdc34, active compounds read low 0.965 | S. cerevisiae deletion strains, locus YDR226W, strain ADK1, active compounds read low 0.982 | S. cerevisiae deletion strains, locus YDR477W, strain SNF1, active compounds read low 0.937 | S. cerevisiae deletion strains, locus YER123W, strain YCK3, active compounds read low 0.883 | S. cerevisiae deletion strains, locus YER133W, strain GLC7, active compounds read low 0.941 | S. cerevisiae deletion strains, locus YFL009W, strain cdc4, active compounds read low 0.96 | S. cerevisiae deletion strains, locus YFL029C, strain CAK1, active compounds read low 0.965 | S. cerevisiae deletion strains, locus YFR003C, strain YPI1, active compounds read low 0.972 | S. cerevisiae deletion strains, locus YFR019W, strain FAB1, active compounds read low 0.979 | S. cerevisiae deletion strains, locus YFR028C, strain CDC14, active compounds read low 0.963 | S. cerevisiae deletion strains, locus YGR040W, strain KSS1, active compounds read low 0.934 | S. cerevisiae deletion strains, locus YGR052W, strain FMP48, active compounds read low 0.894 | S. cerevisiae deletion strains, locus YGR092W, strain DBF2, active compounds read low 0.807 | S. cerevisiae deletion strains, locus YHR079C, strain IRE1, active compounds read low 0.836 | S. cerevisiae deletion strains, locus YHR082C, strain KSP1, active compounds read low 0.951 | S. cerevisiae deletion strains, locus YHR205W, strain SCH9, active compounds read low 0.79 | S. cerevisiae deletion strains, locus YIL147C, strain SLN1, active compounds read low 0.97 | S. cerevisiae deletion strains, locus YJL095W, strain BCK1, active compounds read low 0.831 | S. cerevisiae deletion strains, locus YJL128C, strain PBS2, active compounds read low 0.868 | S. cerevisiae deletion strains, locus YJL157C, strain FAR1, active compounds read low 0.899 | S. cerevisiae deletion strains, locus YJR016C, strain ILV3, active compounds read low 0.968 | S. cerevisiae deletion strains, locus YJR066W, strain TOR1 (second series), active compounds read low 0.891 | S. cerevisiae deletion strains, locus YJR066W, strain TOR1, active compounds read low 0.948 | S. cerevisiae deletion strains, locus YKL048C, strain ELM1, active compounds read low 0.925 | S. cerevisiae deletion strains, locus YKL067W, strain YNK1, active compounds read low 0.879 | S. cerevisiae deletion strains, locus YKL101W, strain HSL1, active compounds read low 0.874 | S. cerevisiae deletion strains, locus YKL193C, strain SDS22, active compounds read low 0.971 | S. cerevisiae deletion strains, locus YKL203C, strain TOR2, active compounds read low 0.956 | S. cerevisiae deletion strains, locus YLR133W, strain CKI1, active compounds read low 0.909 | S. cerevisiae deletion strains, locus YLR403W, strain SFP1, active compounds read low 0.908 | S. cerevisiae deletion strains, locus YML070W, strain DAK1, active compounds read low 0.891 | S. cerevisiae deletion strains, locus YMR001C, strain CDC5, active compounds read low 0.969 | S. cerevisiae deletion strains, locus YMR205C, strain PFK2 (second series), active compounds read low 0.898 | S. cerevisiae deletion strains, locus YMR277W, strain FCP1, active compounds read low 0.962 | S. cerevisiae deletion strains, locus YNL006W, strain LST8, active compounds read low 0.977 | S. cerevisiae deletion strains, locus YNL020C, strain ARK1, active compounds read low 0.893 | S. cerevisiae deletion strains, locus YNL161W, strain CBK1, active compounds read low 0.971 | S. cerevisiae deletion strains, locus YNL183C, strain NPR1, active compounds read low 0.861 | S. cerevisiae deletion strains, locus YNL207W, strain RIO2, active compounds read low 0.956 | S. cerevisiae deletion strains, locus YNL222W, strain SSU72, active compounds read low 0.955 | S. cerevisiae deletion strains, locus YNL307C, strain MCK1 (second series), active compounds read low 0.823 | S. cerevisiae deletion strains, locus YOL078W, strain AVO1, active compounds read low 0.969 | S. cerevisiae deletion strains, locus YOL136C, strain PFK27, active compounds read low 0.869 | S. cerevisiae deletion strains, locus YOR061W, strain CKA2, active compounds read low 0.879 | S. cerevisiae deletion strains, locus YOR119C, strain RIO1, active compounds read low 1 | S. cerevisiae deletion strains, locus YOR231W, strain MKK1, active compounds read low 0.827 | S. cerevisiae deletion strains, locus YOR329C, strain SCD5, active compounds read low 0.964 | S. cerevisiae deletion strains, locus YPL031C, strain PHO85, active compounds read low 0.917 | S. cerevisiae deletion strains, locus YPL153C, strain RAD53, active compounds read low 0.917 | S. cerevisiae deletion strains, locus YPL204W, strain HRR25, active compounds read low 0.882 | S. cerevisiae deletion strains, locus YPL209C, strain IPL1, active compounds read low 0.967 | S. cerevisiae deletion strains, locus YPR025C, strain CCL1, active compounds read low 0.959 | S. cerevisiae deletion strains, locus YPR106W, strain ISR1, active compounds read low 0.955 | S. cerevisiae deletion strains, locus YPR111W, strain DBF20, active compounds read low 0.912 | S. cerevisiae deletion strains, strain NNK1, active compounds read low 0.941 | S. cerevisiae deletion strains, strain TSCII, active compounds read low 0.96
active: [7] 0.769 | S. cerevisiae deletion strains, locus YLR113W, strain HOG1, active compounds read low 0.614 | S. cerevisiae deletion strains, locus YPL256C, strain CLN2, active compounds read low 0.784

COC(=O)c1sccc1OC(=O)c1c(F)cccc1F
inactive: [1] 0.963 | [2] 0.974 | [3] 0.908 | [4] 0.939 | [5] 1.01 | [6] 0.955 | [7] 0.726 | [8] 1.02 | [9] 0.981 | [10] 0.97 | [11] 0.989 | [12] 0.841 | [13] 0.961 | [14] 0.891 | [15] 0.914 | [16] 0.981 | [17] 0.955 | [18] 0.974 | [19] 0.975 | [20] 0.99 | [21] 0.912 | [22] 0.96 | [23] 0.979 | S. cerevisiae deletion strains, locus YOL006C, strain TOP1, active compounds read low 0.884 | [24] 0.97 | [25] 0.926 | [26] 0.768
